{"source": "PubChem BioAssay (NCATS)", "note": "Results filed as inconclusive are left out. Calls of active or inactive are those of the source. Unless noted, calls come from the whole dose curve; as a rule, active = well fitted curve in either direction with a large enough effect (not every such curve was filed as active); inconclusive = small, poorly fitted or top-dose-only effect, or another doubt; inactive = flat fitted curve, though single readings scatter.", "data": [{"assay": "Cell Viability - SK-N-SH (AID 435; calls by dose curve;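 note: potency is the fitted concentration of half-maximal effect; compound exposure lasted 40 h at 37 °C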)", "conditions": "SK-N-SH neuroblastoma cell viability qHTS", "outline": "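SK-N-SH human neuroblastoma cells (1500/well) were exposed to compounds in complete medium for 40 h at 37 °C, and intracellular ATP was then measured by CellTiter-Glo luminescence. AC50 was taken from Hill fits, normalized to DMSO and 100 uM tamoxifen.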", "values": [{"smiles": "Cc1ccnc2c1NC(=O)c1cccnc1N2C1CC1", "Potency": "> 92 µM (inactive)"}, {"smiles": "C[C@]12C=CC(=O)C=C1CC[C@@H]1[C@@H]2C(=O)C[C@@]2(C)[C@H]1CC[C@]2(O)C(=O)CO", "Potency": "> 92 µM (inactive)"}, {"smiles": "O=C(N[C@H](CO)[C@H](O)c1ccc([N+](=O)[O-])cc1)C(Cl)Cl", "Potency": "> 92 µM (inactive)"}, {"smiles": "CN(C)c1ccc(C(=C2C=CC(=[N+](C)C)C=C2)c2ccc(N(C)C)cc2)cc1", "Potency": "1.8 µM (active)"}, {"smiles": "CC(=O)Oc1ccccc1C(=O)Nc1ncc([N+](=O)[O-])s1", "Potency": "20.7 µM (active)"}, {"smiles": "N=C(N)c1ccc(OCCCCCOc2ccc(C(=N)N)cc2)cc1", "Potency": "> 92 µM (inactive)"}, {"smiles": "O=C(O)c1cc(=O)[nH]c(=O)[nH]1", "Potency": "> 92 µM (inactive)"}]}, {"assay": "NFAT Signaling Pathway (AID 444);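 note: carbachol stimulus at about its EC50 of 1 µM final; % is set by controls: 0 for no effect and ±100 for the full control effect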", "conditions": "Jurkat NFAT-bla M1, carbachol, beta-lactamase ratio, 5 h; at 17.2 µM (top of the series) unless noted", "outline": "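Read-out: CCF4 FRET ratio (460 nm/530 nm) after 1 h RT dye loading, used for %activity and AC50 from titration series. Cells: Jurkat NFAT-β-lactamase/M1 line, treated with compound plus 1 uM carbachol for 5 h, 37 °C.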", "values": [{"smiles": "COc1cc2ncnc(Nc3cccc(Cl)c3)c2cc1OC", "activity change, negative = inhibition": "3.52% [at 38 µM] (inactive)"}, {"smiles": "O=C(O)c1cccnc1", "activity change, negative = inhibition": "-4.12% (inactive)"}, {"smiles": "CCC(=O)O[C@]1(C(=O)CCl)[C@@H](C)C[C@H]2[C@@H]3CCC4=CC(=O)C=C[C@]4(C)[C@@]3(F)[C@@H](O)C[C@@]21C", "activity change, negative = inhibition": "-24.5% (inactive)"}, {"smiles": "O=C(O)c1cn(C2CC2)c2cc(N3CCNCC3)c(F)cc2c1=O", "activity change, negative = inhibition": "6.31% (inactive)"}, {"smiles": "O=S(=O)(c1cccc2cnccc12)N1CCCNCC1", "activity change, negative = inhibition": "-20.4% (inactive)"}, {"smiles": "Nc1[nH]c(=O)ncc1F", "activity change, negative = inhibition": "0.663% (inactive)"}, {"smiles": "N[C@@H](C(=O)N[C@@H]1C(=O)N2C(C(=O)O)=C(Cl)CS[C@H]12)c1ccccc1", "activity change, negative = inhibition": "7.31% (inactive)"}, {"smiles": "CC1=CC(=O)c2ccccc2C1=O", "activity change, negative = inhibition": "-115% (active)"}, {"smiles": "Cn1c(=O)c2c(ncn2CC(O)CO)n(C)c1=O", "note": "(stereo unspecified)", "activity change, negative = inhibition": "10.5% (inactive)"}]}]}
